Compound activity as filed in PubChem.
USP30 block: human USP30 deubiquitinase inhibition; AID 1645860; inhibition, % at 25 µM; purified USP30, Ub-rhodamine cleavage fluorescence; hit rate 5.3% among 47,000
OTUD3 inh: inhibitors of human OTUD3 deubiquitinase. purified OTUD3, Ub-rhodamine fluorescence, 2 h. hit rate 0.7% among 47,000. Q5T2D3. inhibition, % at 25 µM
Target sequence (Q5T2D3 whole entry, looked up): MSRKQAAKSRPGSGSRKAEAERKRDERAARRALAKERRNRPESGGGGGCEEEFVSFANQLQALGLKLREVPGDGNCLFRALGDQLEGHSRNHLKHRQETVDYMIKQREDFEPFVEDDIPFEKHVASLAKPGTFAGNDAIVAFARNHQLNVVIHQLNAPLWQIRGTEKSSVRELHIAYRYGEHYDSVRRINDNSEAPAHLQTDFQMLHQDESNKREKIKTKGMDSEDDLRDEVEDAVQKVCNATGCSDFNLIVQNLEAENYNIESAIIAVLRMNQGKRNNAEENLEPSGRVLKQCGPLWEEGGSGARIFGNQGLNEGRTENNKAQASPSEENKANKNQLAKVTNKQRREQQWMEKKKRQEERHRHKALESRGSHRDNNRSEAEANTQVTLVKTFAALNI
USP17 block: inhibitors of human USP17 deubiquitinase | purified USP17, Ub-rhodamine cleavage fluorescence, 3 h | A8MUK1 | inhibition, % at 50 µM | hit rate 6.5% among 47,000
USP28 block: inhibitors of human USP28 deubiquitinase. hit rate 3% among 47,000. inhibition, % at 25 µM. purified USP28, Ub-rhodamine cleavage fluorescence, 30 min. AID 1645857. Q96RU2
Of the large screens only hits and unclear results are named; the others gave an inactive call. This is a sample that favours compounds with a hit; in the whole collection about 11% have one here. Rule as the data show it: active = inhibition above about 30%; inactive = the rest.

COc1cc(-c2ccno2)ccc1S(=O)(=O)Nc1ccc(C#N)cc1	none
COc1ccc(-c2cc(C(F)F)n3ncc(C(=O)N4CCN(c5ccccc5)CC4)c3n2)cc1	none
O=C(CSc1ccc2nnc(-c3cccc(F)c3)n2n1)N1CCCc2ccccc21	USP30 block 72.9, OTUD3 inh 39.8, USP17 block 62.6, USP28 block 44.5
COc1ccc(C(=O)CSc2nnc(C(C)Oc3ccccc3)n2C)cc1 (stereo not drawn)	none
Cc1noc([C@@H]2C[C@H]3CN(Cc4ccco4)C[C@H]3O2)n1	none
COC(=O)c1ccc(C(=O)Nc2cc3ccccc3cc2NC(=O)c2ccc(C(=O)OC)cc2)cc1	USP30 block 41, USP17 block 68
COc1ccccc1OCCCCn1c(C2CC(=O)N(c3ccccc3F)C2)nc2ccccc21 (stereo not drawn)	USP30 block 39
CCOC(=O)c1ccccc1NC(=O)CSc1ccc2nnc(CCNS(=O)(=O)c3ccc(C)cc3)n2n1	USP30 block 31
Cc1ccc2nc(N3C(=O)c4oc5ccccc5c(=O)c4C3c3ccco3)sc2c1 (stereo not drawn)	none
CN(C)CCCN(C(=O)CS(=O)(=O)c1ccc(F)cc1)c1nc2ccccc2s1	none
O=C(Nc1ccccc1)c1ccn(COc2ccccc2F)n1	none
CN1CCN(C(=O)CN2C(=O)CCOc3ccccc32)CC1	none (no result: USP30 block, USP28 block)
Cc1cccc(-n2nc(C)c3c2NC(=O)CC3C(=O)c2ccc3c(c2)OCO3)c1C (stereo not drawn)	none
Cc1cccc(NC(=O)COc2cc(C)nc(N3CCCCC3)n2)c1	USP30 block 30 (no result: USP17 block)
COc1cc2cc(Oc3ccc4ccc(=O)oc4c3)c(=O)oc2cc1O	USP30 block 34
CC1CCN(C(=O)c2cn(-c3ccc(C#N)cc3)cn2)CC1	none
CCCCN1CCN(c2ccc3c(c2)OCO3)C1=O	USP28 block 37
CN1CCN(c2ccc(NC(=O)Nc3ccc(C(F)(F)F)cc3)cc2)CC1	none
Cc1cc(C)c2sc(N(CCCn3ccnc3)C(=O)Cc3ccccc3)nc2c1	USP30 block 92, OTUD3 inh 35, USP28 block 40 (no result: USP17 block)
O=C(NCCc1ccc(Cl)cc1)c1ccc(CNS(=O)(=O)c2ccccc2)cc1	USP30 block 84, USP28 block 60
COCCOC(=O)C1=C(C)Nc2nc3ccccc3n2C1c1cc(OC)c(OC)c(OC)c1 (stereo not drawn)	USP17 block 33.8
Cc1ccc(NC(=O)c2cc(-c3ccccc3)c(N3CCOCC3)s2)cc1	none
CCc1nc2ccc(C(=O)NCc3ccc(OC)cc3)cc2nc1CC	none
CCc1cnc(CN2CCCC2c2noc(C)n2)o1 (stereo not drawn)	none
COc1cccc(CNS(=O)(=O)c2ccc3c(c2)CCCN3C(=O)C2CCC2)c1	USP28 block 30
COCCNc1nc2c(-c3cccc(C(F)(F)F)c3)nnn2c2ccccc12	USP30 block 31.6
O=C1Nc2cc3c(cc2Sc2ccccc21)OCCO3	USP30 block 60, USP17 block 67
COc1ccc(/C=C(\NC(=O)c2ccc(Br)cc2)C(=O)NCCc2c(C)[nH]c3ccccc23)cc1	USP30 block 34
Cc1ccc(C(C)C)cc1OCC(=O)Nc1nc2ccccc2[nH]1	none
CSc1ccc(CNC(=O)Cn2nc(C)c3c(C)n(-c4ccccc4)nc3c2=O)cc1	USP17 block 40
O=C(Nc1cc(Cl)cc(Cl)c1)c1csnn1	USP17 block 58
CC(C)C[C@@H]1NC(=O)[C@H](Cc2ccccc2)N(C)C(=O)[C@H](C)NC(=O)c2ccccc2NC(=O)[C@H](Cc2ccc(O)cc2)N(C)C1=O	USP17 block 41.0
COc1ccccc1C(=O)N1CCC(S(=O)(=O)c2ccc(-c3ccco3)cc2)CC1	USP17 block 56
COCCN1C(=O)c2ccccc2C(C(=O)N2CCN(c3ccccc3)CC2)C1c1cccs1 (stereo not drawn)	none
COc1ccc(CN2C[C@@H]3C[C@]3(c3ccccc3)C(=O)c3ncccc32)cc1	USP17 block 60
O=C1N[C@H](Cc2c[nH]c3ccccc23)C(=O)N[C@H]1Cc1c[nH]c2ccccc12	USP30 block 36
COc1ccc(CNC(=O)CN2CCN(Cc3ccccc3C)C2=O)cc1	none
Cc1cc(N2CCCC2)nc(N2CCN(C(=O)C(C)Oc3ccccc3)CC2)n1 (stereo not drawn)	none
Cc1nnc(NC(=O)C2CCN(S(=O)(=O)c3ccc4c(c3)CCC4)CC2)o1	none
CCc1nc2c(NC(=O)Cc3cccnc3)cccn2n1	none
O=C(NCCN1CCOCC1)C1CCN(S(=O)(=O)c2ccc(Cl)cc2)CC1	USP30 block 35
CCc1ccc(NS(=O)(=O)c2cc(-c3[nH]ncc3C(=O)N3CCCCC3)oc2C)cc1	USP30 block 41
Cc1cc(C(=O)N2CCCC3(C/C=C/COc4ccccc4C(=O)NCCNC3=O)C2)no1 (stereo not drawn)	none
COc1cccc(N2C(=O)c3cccnc3C2Nc2ccc(C)cc2)c1 (stereo not drawn)	none
Cc1nc(N2CCN(C)CC2)ncc1C(=O)NCc1ccccc1F	none
COc1cccc(-c2ccccc2NC(=O)C2CCN(Cc3cccnc3)CC2)c1	none
Cc1cc(C)cc(C(=O)N2CCC(Oc3ccc(C(=O)N(C)C)cn3)CC2)c1	USP28 block 44
O=C(Nc1ccc(CN2CCOCC2)cc1)c1cc2cc(Br)ccc2o1	USP28 block 47
O=c1[nH]c2ccccc2cc1CN(c1ccccc1)S(=O)(=O)c1ccc(Cl)cc1	USP17 block 48
CCn1c(=N)n(CCOc2ccc(F)cc2)c2ccccc21	USP30 block 39, USP28 block 97
COc1ccc([N+](=O)[O-])cc1NS(=O)(=O)c1cc(C(=O)NCc2cccnc2)ccc1Cl	none
Cc1ccccc1OCCN1C(=O)C2CN(C(N)=O)CCN2C1=O (stereo not drawn)	USP30 block 31
Cc1nc(-c2ccc(NC(=O)N3CCN(c4ccccn4)CC3)cc2)no1	USP28 block 61.9
O=C(CSc1ccc2nnc(-c3ccncc3)n2n1)Nc1cccc(C(F)(F)F)c1	USP17 block 47.3
CC(=O)Nc1ccc(CN2CCC3(CC2)Nc2ccccc2C2=NCCN23)cc1	none
O=C(C1CCN(Cc2ccccn2)CC1)N1CCc2ccccc2C1	none
COc1ccc(NC(=O)CC(=O)c2ccc([N+](=O)[O-])cc2)cc1S(=O)(=O)Nc1ccc(Cl)cc1	USP30 block 61, USP17 block 38
COc1cccc(CNC(=O)[C@H](CCSC)NC(=O)[C@@H]2Cc3c([nH]c4ccccc34)C3c4ccccc4C(=O)N32)c1 (stereo partly drawn)	none
O=C(CCCCCn1c(=O)[nH]c2ccccc2c1=O)NCc1ccccc1Cl	USP30 block 47.9
CCc1ccccc1NC(=O)C1CCN(c2ccc(-n3cccc3)cn2)CC1	none
O=C(Nc1ccc(S(=O)(=O)Nc2cc(Cl)cc(Cl)c2)cc1)c1c(F)cccc1Cl	USP17 block 43
O=C(CN1C(=O)c2cccc3cccc1c23)NCCSCc1ccc(Cl)c(Cl)c1	none
O=C(N[C@@H]1C[C@@H](Oc2ccccc2)[C@H](O)[C@H]1N1CCCC1)c1cncs1	none
